Bioassay records deposited in PubChem by National Center for Advancing Translational Sciences (NCATS).
Gal4-VP16 FLuc: counter-screen for ROR gamma inhibitors: Gal4-VP16 reporter; Drosophila S2 Gal4-VP16 UAS-luciferase, luminescence, 20 h; Potency, µM (doses to about 53.6 µM), for inactives: top-dose activity, negative = inhibition, most hits filed as inhibitors; actives 3.5% (n = 310,000); AID 2546;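 also: Gal4-VP16 expression switched on by copper sulfate through the metallothionein promoter; potency is read from the fitted curve at half-maximal effect; % is scaled to controls: 0 for no effect and ±100 for the full control effect; nearly all actives have a fitted effect of over 50% in size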
SW480 rereplic: inducers of DNA re-replication in SW480 colon cancer cells. SW480 DNA re-replication, Hoechst DNA content imaging, 48 h. Potency, µM (highest dose often 46.1 µM), for inactives: top-dose re-replication activation, hits mostly activators. actives 1.8% (n = 340,000). AID 624297; also: potency is read from the fitted curve at half-maximal effect; % of control where 0% means no effect; nearly all actives have a fitted effect of over 55% in size
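Quantitative HTS format with DMSO vehicle controls; 48 hr drug incubation at 37 C, then 40 min Hoechst staining and scanning imager measurement at 405 nm excitation.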
RORgamma inh: blocks mouse ROR gamma transcriptional activity | P51450 | Drosophila S2 Gal4-RORgamma UAS-luciferase reporter, 20 h | Potency, µM (top dose mostly 53.6 µM), inactives show at the highest dose activity change, negative = inhibition, usual class: inhibitors | actives 5.4% (n = 310,000) | AID 2551; also: potency is read from the fitted curve at half-maximal effect; % is scaled to controls: 0 for no effect and ±100 for the full control effect; nearly all actives have a fitted effect of over 60% in size
Target sequence (P51450 whole entry, looked up, the tested form may be a part): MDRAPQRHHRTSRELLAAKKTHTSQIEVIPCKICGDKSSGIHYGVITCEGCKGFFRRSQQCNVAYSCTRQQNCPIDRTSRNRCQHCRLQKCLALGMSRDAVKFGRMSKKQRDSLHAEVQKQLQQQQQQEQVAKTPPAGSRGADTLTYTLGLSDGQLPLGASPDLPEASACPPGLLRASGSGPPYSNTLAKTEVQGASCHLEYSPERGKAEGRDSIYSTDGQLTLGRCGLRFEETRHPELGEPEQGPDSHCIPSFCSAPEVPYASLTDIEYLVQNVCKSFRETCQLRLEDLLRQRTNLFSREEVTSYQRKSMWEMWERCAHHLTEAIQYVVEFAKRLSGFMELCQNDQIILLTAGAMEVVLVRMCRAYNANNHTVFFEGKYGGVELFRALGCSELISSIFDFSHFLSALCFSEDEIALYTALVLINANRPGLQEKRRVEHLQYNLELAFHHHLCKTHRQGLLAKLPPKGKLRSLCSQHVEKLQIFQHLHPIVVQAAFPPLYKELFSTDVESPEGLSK
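Drosophila S2 cells stably expressing Gal4-DBD/mouse RORγ fusion under metallothionein promoter plus UAS-luciferase; compound 1 h, then 700 uM CuSO4 induction for 20 h at ambient temperature; inhibition read as reduced luminescence.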
IL-1B inflam inh: inflammasome signaling inhibition, IL-1 beta readout; THP-1 LPS/ATP IL-1B secretion, AlphaLISA, 16 h; active compounds read low; activity change, % at 57.5 µM; actives 4.7% (n = 360,000); in the data active = activity change below about -50%; inconclusive = mostly about -30% to -49%; also: % is scaled to controls: 0 for no effect and ±100 for the full control effect
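THP-1 cells pretreated 1 hr with compounds (up to 57.5 uM final), then stimulated with LPS (250 ng/mL final) plus ATP (1.25 mM final); secreted IL-1B measured by AlphaLISA after 16 hr, decreased signal indicating inhibition.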
MCF10A rerep: induces DNA re-replication in MCF 10a normal breast cells; Potency, µM (titrated, usually from 46.1 µM), inactives show at the highest dose activity, positive = re-replication, most hits filed as activators; AID 624296; MCF 10A DNA re-replication, Hoechst nuclear intensity, 48 h; actives 2.9% (n = 350,000); also: potency is read from the fitted curve at half-maximal effect; % of control where 0% means no effect; nearly all actives have a fitted effect of over 50% in size
Numbers without * were called inactive; ? = inconclusive; / = no result given; [ ] = remark or other dose. A selection: hits, their analogues and other compounds. The true share with any hit is near 11%. Unless noted, calls follow the shape of the dose curve; as a rule, active = well fitted curve in the direction sought with a large enough effect; inconclusive = small, poorly fitted or top-dose-only effect, or another doubt; inactive = no such curve, though single readings can be large; an effect the other way counts as inactive or inconclusive.

SMILES	Gal4-VP16 FLuc	SW480 rereplic	RORgamma inh	IL-1B inflam inh	MCF10A rerep
COc1ccc(N(C)C(=O)c2cc3c(s2)-c2ccccc2OC3)c(OC)c1	1.1%	6.9%	2.0%	-73.0*	?
COc1ccc2c(c1)CCC1(C)CC(=O)C(Br)=C21 (configuration not stated)	/	/	/	2.4	/
CCOc1ccc(NS(=O)(=O)c2cnc(Cl)c(Cl)c2)cc1	5.0%	?	9.2%	-99.2*	4.11µM*
O=C(N/N=C/c1cccc2ccccc12)c1ccncc1	-4.0%	-3.3%	-22.0%	-1.7	-6.1%
c1ccc2c(N3CCCCCC3)nc(-c3ccncc3)nc2c1	-6.3%	-0.1%	-39.1%	?	?
O=C(N/N=C/c1ccc(-c2ccc(Br)cc2)o1)c1ccc2c(c1)OCO2	10µM*	23.7%	3.55µM*	-2.5	?
C[C@@H]1C(c2ccccc2)=NN(c2ccc(Br)cc2)[C@H]1C(=O)N1CCOC1=O	-2.6%	?	5.4%	?	14.6µM*
COc1cccc(C2=NOC(C(=O)NCc3cccs3)C2)c1 (configuration not stated)	4.2%	3.9%	14.5%	14.6	5.17µM*
CCN(CC(=O)NCC(=O)Nc1ccc(Br)cc1C)Cc1ccccc1	/	-18.8%	/	-62.8*	?
Cc1cc(NCCCN2CCOCC2)n2nc(C)c(-c3ccc(F)cc3)c2n1	4.2%	1.6%	-15.0%	-57.0*	19.2%
O=C(NCCCN1CCOCC1)c1cc2c([nH]c3ccccc32)c(-c2cccc(Br)c2)n1	?	16.3%	0.1%	-73.3*	4.61µM*
FC(F)(F)c1ccc(Cl)c(NC(=S)N/N=C/c2ccccc2C(F)(F)F)c1	0.562µM*	35.7%	0.316µM*	-4.0	2.6%
CCOC(=O)c1[nH]c(=S)[nH]c1C	/	0.4%	/	8.1	-0.7%
O=S(=O)(Nc1ccc(Cl)cc1)c1ccc(N2CCOCC2)c(NC(=S)NCCN2CCOCC2)c1	-4.3%	?	42.8%	-105.9*	25.8%
O=C(NCc1cccnc1)Nc1ccc(Cl)c(Cl)c1	-14.4%	2.4%	?	-11.1	-5.0%
OCCNCC(O)Cn1c2ccccc2c2ccccc21 (configuration not stated)	1.9%	47.4%	1.8%	-4.7	23.0%
CCCCSc1nc(C)cc(SCC(=O)N/N=C/c2cccc(OC)c2O)n1	1µM*	14.1%	0.282µM*	135.6	3.7%
Cc1cccc(C)c1NC(=O)CN1CCC(Cc2ccccc2)CC1	/	/	/	17.7	/
C[C@H](NC(=O)c1[nH]cnc1C(=O)Nc1ccc(CNC(=O)OC(C)(C)C)cc1)C(=O)OCc1ccccc1	?	-3.5%	?	1.1	?
COc1ccc(-c2cc(C(F)(F)F)n3nc(C(=O)N4CCCCC4)cc3n2)cc1	1.3%	7.4%	22.1%	-53.1*	9.0%
COc1ccc(OC)c(-c2csc(NC(=O)CN3C(=O)C4CCCCC4C3=O)n2)c1 (configuration not stated)	/	27.4%	/	-56.1*	12.3%
OC(Cc1ccnc2ccccc12)C(Cl)(Cl)Cl (configuration not stated)	/	-2.5%	/	8.4	8.8%
CC1(C(=O)NS(=O)(=O)Cc2ccccc2C(F)(F)F)CCN1C(=O)Cc1cccs1 (configuration not stated)	/	/	/	17.7	/
CN1CCN(c2ncc3nc(-c4cc(F)cc(F)c4)c(=O)n(-c4ccccc4)c3n2)CC1	5.5%	/	-3.2%	/	/
O=C(NC(=S)Nc1ccc(N2CCCCC2)cc1)c1cccs1	5.01µM*	?	3.16µM*	?	?
SMILES	Gal4-VP16 FLuc	SW480 rereplic	RORgamma inh	IL-1B inflam inh	MCF10A rerep
Cc1cccn2c(=O)c3cc(C(=O)NCc4cccnc4)c(=N)n(C(C)C)c3nc12	-2.4%[0.365 µM]	?	-18.1%	-9.9	?
CCn1c(N2CCN(C(=S)NCC(C)C)CC2)nc2ccccc21	9.8%[0.365 µM]	17.2%	28.8%	-53.8*	18.4µM*
CCCCOc1ccc(S(=O)(=O)Nc2cc(OC)ccc2OC)cc1	?	6.2%	43.4%	-75.2*	-4.4%
NC(=O)C1CCN(c2nc(C3CC3)nc3c2nnn3Cc2ccccc2Cl)CC1	-15.0%	-1.9%	-15.9%	-5.1	20.6µM*
O=C(Nc1cccc(C(F)(F)F)c1)C1CCCCC1	-4.0%	-3.5%	12.2%	-1.7	-4.0%
CCOc1cc(/C=N/NC(=O)Cc2ccc(C(F)(F)F)cc2[N+](=O)[O-])c(Br)cc1OC	?	-7.3%	-22.9%	5.4	?
CN1C2CCC1/C(=C\c1ccc(F)cc1)C(=O)/C2=C/c1ccc(F)cc1	11.5%	?	-25.0%	-86.9*	1.9%
CCOc1ccc(NC(=O)CSc2nc(-c3cccs3)cc(C(F)(F)F)n2)c([N+](=O)[O-])c1	-11.1%	10.6%	-4.8%	6.2	11.6µM*
CN(Cc1ccccc1)CC(O)COc1ccc(CNCc2ccc(Cl)s2)cc1 (configuration not stated)	-10.3%	20.6µM*	3.7%	-80.1*	16.4µM*
CSc1ccc(/C=N/NC(=O)c2ccccc2Cl)cc1	?	?	10.6%	-17.0	23.1µM*
COc1ccccc1C(=O)Nc1ccc(S(=O)(=O)N2CCc3ccccc32)cc1	6.8%	?	16.4%	-9.0	6.6%
COc1ccc(CNC(=O)O[C@@H]2C[C@H]3C(=O)N(c4ccccc4)C(=O)[C@H]3[C@@]3(CN(S(=O)(=O)c4ccc(C)cc4)C[C@H]3C)[C@@H]2O)cc1OC	/	/	/	-64.2*	/
Nc1c(C(=O)N/N=C/c2cccnc2)oc2nc(-c3ccco3)cc(-c3ccco3)c12	1.9%	?	-1.5%	-11.4	?
CNC(=O)C1=C(C)NC(=S)NC1c1cccs1 (configuration not stated)	-5.3%	-10.8%	-6.6%	0.9	-13.8%
O=c1cnc2cnc(Oc3ccccc3)nc2n1Cc1cccs1	20.4%	/	-18.5%	/	/
NC(=O)c1cc(Cl)ccc1OCC(=O)NC1CC1	/	0.0%	/	17.1	-12.4%
CSCCC(NC(=O)c1cccc(C)c1)C(=O)Nc1sccc1C(N)=O (configuration not stated)	7.3%	-9.6%	26.2%	-13.1	3.7%
CNC(=S)N/N=C/c1c(C)nn(-c2cccc(Cl)c2)c1Cl	1.26µM*	7.7%	2µM*	0.0	11.8%
S=c1[nH]nc(COc2ccc(Cl)cc2)n1C1CCCCC1	0.794µM*	-0.7%	1.12µM*	18.6	-4.4%
Cc1nn(-c2ccccc2)c(C)c1/C=N/NC(=O)c1cc(C23CC4CC(CC(C4)C2)C3)[nH]n1	-20.2%	19.6%	12.6%	29.2	2.59µM*
N#C/C(=C\c1ccc(O)c(O)c1)C(=O)NCCCCc1ccccc1	31.6µM*	/	?	/	/
COc1ccc2c(c1)O[C@H](c1ccc3c(c1)OCO3)[C@@H](OC(=O)Nc1cc(OC)c(OC)c(OC)c1)C2=O	-3.7%	11.6µM*	-19.3%	/	?
Cn1c(=O)[nH]c(=O)c2c1nc(N1CCN(CCO)CC1)n2Cc1ccccc1Cl	7.4%	-16.1%	-0.4%	3.9	0.651µM*
